About 9,100 (2.5%) of roughly 360,000 compounds were called active. Inconclusive results (about 4%) are left out. The entries come from a sample that favours actives as a whole. Values without a mark were called inactive. Cut-off read from the data, not from the text of the source: active = max response below about -50%; inconclusive = no clear call, values can overlap the other calls; inactive = above that.
% is set by controls: 0 for no effect and ±100 for the full control effect.

Sequence of D(3) dopamine receptor (Homo sapiens) (P35462 whole entry, looked up): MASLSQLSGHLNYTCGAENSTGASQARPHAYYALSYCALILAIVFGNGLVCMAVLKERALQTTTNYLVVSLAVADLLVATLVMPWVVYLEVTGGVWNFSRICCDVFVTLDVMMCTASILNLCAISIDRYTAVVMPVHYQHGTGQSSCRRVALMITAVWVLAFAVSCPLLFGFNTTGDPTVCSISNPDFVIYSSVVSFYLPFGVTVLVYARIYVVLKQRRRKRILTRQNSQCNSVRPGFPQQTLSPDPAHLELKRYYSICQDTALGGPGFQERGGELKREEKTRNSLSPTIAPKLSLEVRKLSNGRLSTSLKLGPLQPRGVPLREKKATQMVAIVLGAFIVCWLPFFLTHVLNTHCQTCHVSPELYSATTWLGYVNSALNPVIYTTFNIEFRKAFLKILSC

In the test the target is D(3) dopamine receptor (Homo sapiens) (UniProt P35462). As to the kind of experiment: qHTS of D3 Dopamine Receptor Antagonist: qHTS. Conditions: D3R cells, DiscoveRx beta-arrestin luminescence, antagonist mode; hits give low values. The source says:
D3 DARs represent a very important target for the treatment of several neuropsychiatric disorders. Indeed, one of the most promising therapeutic applications for the D3 DAR is in the area of addiction and related disorders. […] These findings have been observed with a number of addictive substances including cocaine, amphetamine, nicotine, and alcohol. […] Antagonism of the D3 DAR may also be therapeutic in the treatment of schizophrenia or psychosis. […] Since the D3 DAR is expressed in areas of the CNS associated with the control of mood and emotion, it has been hypothesized that selective antagonism of the D3 DAR may be effective in treating psychosis without inducing the motor side effects typically seen with D2 DAR antagonists.
This part of the project aims to discover novel antagonist.
NIH Chemical Genomics Center [NCGC]
NIH Molecular Libraries Probe Centers Network [MLPCN]
Assay Submitter (PI): David Sibley, NINDS
Freshly passaged cells are plated in 1536 well white, solid bottom plates at a density of 1500 cells/well in 3microl of complete media. After an overnight incubation at 37 degrees C in 5% CO2, cells are loaded with 23nl of test compound from the compound library (as well as dopamine controls) using a 1536 pintool and incubated at 37 degrees C for 90 minutes. Two microliters of DiscoveRx reagent is then added to all cells, and they are incubated for an additional 30 - 60 minutes at room temperature. Following incubation, luminescence is measured on a ViewLux CCD-based luminometer reader using a 20 sec exposure time.
Regarding `O=c1[nH]c2ccccc2n1C1CCN(C(c2ccccc2)c2nnnn2Cc2ccccc2)CC1` (stereo not drawn), the max response, negative = inhibition was 71.4%.
For `Fc1ccc(N2CCN(Cc3ccc4c(c3)OCO4)CC2)cc1`, the max response, negative = inhibition is -111% (active).
Consider `CC(C)c1ccc(OCC(=O)N2CCN(C)CC2)c(Br)c1`, for which the max response, negative = inhibition was -52% (active).
Next, `CC(C)CN1Cc2cc(N3CCCCC3)ccc2-n2nncc2C1`: -13.6%.
Next, `CC1CCC(N(C)C2CCN(C)CC2)CC1` (stereo not drawn): -17.4%; `Cc1cc(=O)oc2c(C)c(OCC(=O)N3CCN(Cc4ccc5c(c4)OCO5)CC3)ccc12`: 0.853%.
In the case of `O=C1NCN(c2ccccc2)C12CCN(C(c1cccs1)c1nnnn1C1CCCCC1)CC2` (stereo not drawn) it was -8.63%.
`Cc1ccsc1C(=O)C1CCCN(Cc2ccc(O)cc2)C1` (stereo not drawn): the max response, negative = inhibition was -22.3%.
In the case of `CN(C)S(=O)(=O)c1cc(C(=O)N2CCC(C(=O)O)(c3ccccc3)CC2)ccc1Cl` it was -1.23%; in that of `CC(=O)C1(O)CCC2C3CCC4=C(Cl)C(=O)CCC4(C)C3CCC21C` (stereo not drawn), -13.9%; in that of `CCOC(=O)CC(SP1(=S)OCC2(CCCCO2)C(C2CCCCO2)O1)C(=O)OCC` (stereo not drawn), 0.24%.
In the case of `Cn1c(O)c(C(=Nc2ccc(F)cc2)c2ccccc2)c(=O)n(C)c1=O` it was -8.88%.
In the case of `OC(Cn1c2ccccc2c2ccccc21)C[n+]1ccccc1` (stereo not drawn) it was -9.75%; in that of `COc1ccc(N=Cc2c(O)n(C)c(=O)[nH]c2=O)cc1`, -8.25%; in that of `COC(=O)C[C@H]1CC[C@H]2NC[C@@H](O)COC[C@@H]2O1`, 0.0579%.
With `c1cncc(CNC2=NCCC2)c1`, the max response, negative = inhibition is -0.0969%.
Next, `O=C(N/N=C/c1c(O)n(C2CC2)c(=S)[nH]c1=O)c1ccccc1`: -25.4%; `Cc1nc2ccccn2c1P(=S)(N1CCCCC1)N1CCCCC1`: 12%; `CN1CCN(Cc2ccccc2C(F)(F)F)CC1`: -22.2%.
Next, `Cc1ccc(Cn2nnnc2CN2CCC(n3nnc4ccccc43)CC2)cc1`: -69% (active); `C[C@H]1CN([C@@H](C)CO)C(=O)CCCn2nncc2CO[C@H]1CN(C)C(=O)Oc1cccc2ccccc12`: 27%; `O=C(COC(=O)Cc1ccccc1)Nc1ccc(F)cc1`: 6.49%.
Next, `COC(=O)CN(CCCl)P1(=O)OCCCN1CCCl` (stereo not drawn): 9.55%; `CC1(C)Cc2c(C#N)c(N3CCNCC3)nc(-c3ccco3)c2CS1`: -15.4%; `CC(C)c1ccc(OCC(=O)N2CCCN(C)CC2)cc1`: -7.58%.
Turning to `O=C(CCN1CCCCC1)NCC(=O)Nc1ccc(Br)cc1C(=O)c1ccccc1`, the max response, negative = inhibition is -29.9%.
Consider `CC(C)Oc1cccc(C(=O)C2CCCN(C3CCOCC3)C2)c1` (stereo not drawn), for which the max response, negative = inhibition is -5.82%.
In the case of `O=c1[nH]c2ccccc2n1C1CCN(C(c2ccnc3ccccc23)c2nnnn2Cc2ccccc2)CC1` (stereo not drawn) it was 9.58%.
Take `CCOC(=O)C(O)(c1ccc(NC(=O)c2ccco2)c(OC)c1)C(F)(F)F` (stereo not drawn): the max response, negative = inhibition was 44%.
Next, `CCC1(CC(C)c2ccccc2)C(=O)NC(=O)NC1=O` (stereo not drawn): 6.61%.
Regarding `CCOc1ccc(CN(CCCl)CCCl)cc1C(=O)OC`, the max response, negative = inhibition is -27.4%.
As for `O=C(Cc1ccccc1[N+](=O)[O-])N1CCN(Cc2ccc3c(c2)OCO3)CC1`, the max response, negative = inhibition was -4.07%.
Regarding `CC(=O)NC(=O)NC(C)Cc1ccccc1` (stereo not drawn), the max response, negative = inhibition is 0%.
Next, `CC(C)n1c(=O)c(C=Nc2ccc(Br)cc2)c(O)n(Cc2ccco2)c1=O`: -0.258%; `CC(Cc1ccccc1)NCCC(c1ccccc1)c1ccccc1` (stereo not drawn): -75.4% (active).
Next, `CCC/C(=N\O)c1c[nH]c2ccccc12`: -19.7%; `CC(=O)NCC1=C(c2ccc3ccccc3c2)C[C@@H]2CC[C@H]1N2Cc1ccco1`: -16.9%; `CCn1cc(CN2CCCC(C(=O)c3cccc(C(F)(F)F)c3)C2)cn1` (stereo not drawn): -84.1% (active).
As for `COC(=O)C1=C(c2ccc(OCc3ccccc3)cc2)C[C@@H]2CC[C@H]1N2C(=O)NCc1ccc(Cl)cc1`, the max response, negative = inhibition is -2.39%.
Next, `Cc1ccc(P(=S)(c2ccc(C)o2)N2CCOCC2)o1`: 14%.
In the case of `COc1ccc(C(=O)C2CN(C)CC2C(=O)c2ccc(OC)cc2)cc1` (stereo not drawn) it was -1.15%.
As for `Cc1ccc(C2CN(C)CC2C(=O)c2ccc(F)cc2)cc1` (stereo not drawn), the max response, negative = inhibition is -102% (active).
In the case of `COc1ccccc1CN1CCN(C(=O)Cc2ccccc2)CC1`, the max response, negative = inhibition was -24%.
On to `Fc1cccc(F)c1CN1CCN(Cc2c(F)cccc2F)CC1`, for which the max response, negative = inhibition is -59.3% (active).
As for `CC(=O)OC1C2(CC3N4C(=O)C5(CO)SSC4(CC31O)C(=O)N5C)OC(C)C(C)(C)C2=O` (stereo not drawn), the max response, negative = inhibition is -98.1% (active).
In the case of `CN(C)CCN(CC1CCCN(Cc2ccccc2F)C1)C(=O)Cc1ccc(F)c(F)c1` (stereo not drawn) it was -0.712%; in that of `c1cncc(CNCCc2c[nH]c3ccccc23)c1`, 14.8%.
In the case of `Clc1cccc(Cl)c1Cl` it was -21.5%.
